DUX4 txn inh – DUX4-mediated transcription inhibition; activity change, negative = inhibition, % (concentration not given with the values); 293T-iDUX4 ZSCAN4-Gaussia luciferase reporter, 24 h; stronger effect = lower value; 37,000 tested, 0.8% active;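 active = mean inhibition of at least 10% in the main channel, exceeding the control channel by a set limit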;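 note: 0% = median of neutral control wells and -100% = median of positive control wells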
Numbers without * were called inactive; ! = not confirmed by another sample. Only a selection was taken, and hits are over-represented in it overall.

SMILES | DUX4 txn inh
N#Cc1cccc(-c2ccc([C@@H]3[C@@H](CO)N4CCCCN(Cc5ccccc5F)C[C@H]34)cc2)c1 | -33.3*
CC(=O)N1CCCCN2[C@H](C1)[C@H](c1ccc(C#Cc3ccccc3F)cc1)[C@@H]2CO | -7.0
OC[C@@H]1[C@@H](c2ccc(-c3cccc(F)c3)cc2)[C@H]2CN(CCC(F)(F)F)CCCCN12 | -35.3*
COc1ccc(C#Cc2ccc([C@@H]3[C@H]4CN(Cc5ccncc5)CCCCN4[C@H]3CO)cc2)cc1 | -36.3*
O=C(CN1CCOCC1)N1CCCCN2[C@H](CO)[C@H](c3ccc(/C=C/c4ccccc4)cc3)[C@H]2C1 | 5.1
Cc1cccc(-c2ccc([C@@H]3[C@@H](CO)N4CCCCN(C(=O)c5ccncc5)C[C@H]34)cc2)c1 | 11.9
O=S(=O)(c1ccccc1F)N1[C@@H]2CNC[C@H]1C2c1ccc(-c2cccc(F)c2)cc1 (stereo partly drawn) | 3.4
COc1cccc(S(=O)(=O)Nc2ccc3c(c2)C(=O)N(C)C[C@@H](OC)[C@H](C)CN(Cc2ccccc2F)[C@H](C)CO3)c1 | -25.9*
COc1ccc(NC(=O)N2CCCCN3[C@H](C2)[C@H](c2ccc(C#CCC(C)C)cc2)[C@@H]3CO)cc1 | 15.3
C[C@@H]1CN([C@@H](C)CO)C(=O)c2ccccc2-c2ccccc2CO[C@H]1CN(C)C(=O)Nc1ccnc(N2CCOCC2)c1 | 3.5
C[C@@H]1CN([C@H](C)CO)C(=O)c2cc(C3=CCCCC3)cnc2O[C@@H]1CN(C)CC1CCOCC1 | 0.1
N#C[C@@H]1[C@@H](c2ccc(-c3cccc(F)c3)cc2)[C@H](CO)N1C(=O)CN1CCOCC1 | -2.0
OC[C@@H]1[C@H](c2ccc(C#Cc3ccccc3)cc2)[C@@H]2CN(CC3CCOCC3)CCCCN12 | 8.1
O=C(c1cccc(F)c1)N1CCCCN2[C@H](CO)[C@H](c3ccc(-c4ccccc4)cc3)[C@H]2C1 | 2.5
CC(=O)NC[C@H]1[C@@H](c2ccc(C3=CCCCC3)cc2)[C@@H](CO)N1C(=O)C1CC1 | 0.7
OC[C@@H]1[C@H](c2ccc(-c3cccc(F)c3)cc2)[C@@H]2CN(Cc3cncnc3)CCCCN12 | 4.3
O=S(=O)(c1cccs1)N1CCCCN2[C@H](CO)[C@@H](c3ccc(Br)cc3)[C@H]2C1 | -8.6
O=C(c1cccnc1)N1CC[C@H]2[C@H](CO)Nc3ccc(C#Cc4cccnc4)cc3[C@H]21 | 9.0
O=S(=O)(c1ccccc1)N1CCCCN2[C@H](C1)[C@@H](c1ccc(-c3ccccc3)cc1)[C@@H]2CO | 14.6
COc1cccc(S(=O)(=O)N2C[C@H](O)COC[C@@H]3O[C@H](CC(=O)N4CCN(c5ccccc5)CC4)CC[C@H]32)c1 | 4.6
O=S(=O)(NCC[C@H]1CC[C@@H](NS(=O)(=O)c2cccc(Cl)c2)[C@H](CO)O1)c1cccc(F)c1 | -2.3
COc1ccccc1C#Cc1ccc2c(c1)[C@@H]1[C@@H](CCN1C(=O)c1ccc(F)cc1)[C@@H](CO)N2 | -0.4
COc1ccc2c3c(n(C)c2c1)[C@@H](CO)N(C(=O)c1ccncc1)CC31CCN(CC2CC2)CC1 | 17.4
CO[C@@H]1CN(C)C(=O)c2ccc(NS(C)(=O)=O)cc2OC[C@@H](C)N(Cc2ccccn2)C[C@@H]1C | 3.3
COc1ccc(C#Cc2ccc([C@@H]3[C@H](CO)N4CCCCN(Cc5ccncc5)C[C@@H]34)cc2)cc1 | -0.2
SMILES | DUX4 txn inh
O=C1CNC[C@H]2[C@@H](c3ccc(C#CC4CCCCC4)cc3)[C@H](CO)N12 | 16.2
CN1[C@@H]2c3ccc(-c4ccncc4)c(=O)n3C[C@H]1[C@H](CO)[C@H]2C(=O)NCC1CCCCC1 | 2.4
O=C(c1ccc(F)cc1)N1CC[C@@H]2[C@H](CO)Nc3ccc(C#Cc4ccc(F)cc4)cc3[C@@H]21 | -19.7*
O=C(NC1CCC1)[C@H]1[C@H](CO)[C@H]2Cn3c(ccc(C4=CCCC4)c3=O)[C@@H]1N2C(=O)c1ccccc1 | -3.3
COc1cccc(-c2cnc3c(c2)C(=O)N([C@H](C)CO)C[C@@H](C)[C@@H](CN(C)C(=O)Nc2ccccc2F)O3)c1 | 2.0
CCCNC(=O)C[C@H]1CC[C@H]2[C@@H](COC[C@@H](O)CN2S(=O)(=O)c2ccc(Oc3ccccc3)cc2)O1 | 2.8
C[C@H](CO)N1C[C@H](C)[C@@H](CN(C)CC2CC2)OCCCC[C@H](C)Oc2ccc(NC(=O)c3ccccc3)cc2C1=O | 2.8
C[C@@H]1CN([C@@H](C)CO)C(=O)c2c(c3ccccc3n2C)-c2ccccc2CO[C@@H]1CN(C)Cc1ccc(O)cc1 | -9.0
CN1c2ccc(-c3cccc(F)c3)cc2[C@H]2[C@H](CCN2C(=O)c2ccccc2F)[C@H]1CO | -45.1*
COc1cccc(CN2C[C@@H]3N[C@H](C2)C3c2ccc(-c3ccccc3C)cc2)c1 (stereo partly drawn) | -34.6*!
COC(=O)C[C@H]1C[C@@H]2c3cc(NC(=O)CN(C)C)ccc3O[C@@H]2[C@@H](CO)O1 | 5.6
COc1ccc2c3c(n(C)c2c1)[C@@H](CO)N(C)CC31CN(C(=O)c2ccccc2F)C1 | -35.1*
COc1ccccc1CN1CC[C@@H]2[C@H](CO)Nc3ccc(C#Cc4ccccc4)cc3[C@@H]21 | -8.3
CC(C)NC(=O)N(C)C[C@@H]1Oc2ccc(NC(=O)Nc3ccc4c(c3)OCO4)cc2CC(=O)N([C@H](C)CO)C[C@@H]1C | 2.5
O=C(NCC(F)(F)F)[C@H]1[C@H](CO)[C@H]2Cn3c(cccc3=O)[C@@H]1N2CC1CCOCC1 | -2.7

Source: PubChem (Broad Institute)
